Each structure is given as a SMILES string. Records with an inconclusive call do not appear. Activity calls are given as the source filed them. Unless noted, calls follow the shape of the dose curve; as a rule, active = well fitted curve in the direction sought with a large enough effect; inconclusive = small, poorly fitted or top-dose-only effect, or another doubt; inactive = no such curve, though single readings can be large; an effect the other way counts as inactive or inconclusive.

One assay addresses Aldehyde dehydrogenase, mitochondrial (Homo sapiens) (UniProt P05091). The assay can be described thus: qHTS for Inhibitors of the Aldehyde Dehydrogenase Family (ALDH2) Confirmatory screens (AID 2061303; active = well fitted inhibition curve with a large enough effect; title and protocol of this record describe different tests; also: % is scaled to controls: 0 for no effect and ±100 for the full control effect; nearly all actives have a fitted effect of over 45% in size). Conditions: ALDH inhibition qHTS; series mostly up to 45.4 µM; activity change, negative = inhibition: at the top concentration. On the technique in general: Quantitative high-throughput screening tests each substance at several concentrations.
On to `CO[C@@H]1[C@H](O)[C@@H](O[C@@H]2C[C@H]3CC[C@@H]4C(CC[C@]5(C)[C@@H](C6=CC(=O)OC6)CC[C@]45O)[C@@]3(C)[C@H](O)C2)O[C@H](C)[C@@H]1O` (some centres not stated), for which the “activity change, negative = inhibition” value is -11.2% [at 25.8 µM] (inactive).

With `CCCN(CCC)[C@@H]1CCc2ccc3[nH]c(C#N)cc3c2C1`, the “activity change, negative = inhibition” value is -3.45% (inactive).

As to `CN(N=O)c1cc(O)ccc1O`, the “activity change, negative = inhibition” value was 0% (inactive).

Tested on in the next assay: not listed separately
In words: qHTS for Inhibitors of the Aldehyde Dehydrogenase Family (ALDH1A2, ALDH1A3, ALDH2, ALDH3A1) (AID 2061307). Also: nearly all actives have a fitted effect of over 50% in size. As to Potency: test system not described further here; potency is read from the fitted curve at half-maximal effect. As to activity change, negative = inhibition: % is scaled to controls: 0 for no effect and ±100 for the full control effect. Conditions: ALDH inhibition qHTS; series mostly up to 50.3 µM; activity change, negative = inhibition: at the top concentration.
Consider `CO[C@@H]1[C@H](O)[C@@H](O[C@@H]2C[C@H]3CC[C@@H]4C(CC[C@]5(C)[C@@H](C6=CC(=O)OC6)CC[C@]45O)[C@@]3(C)[C@H](O)C2)O[C@H](C)[C@@H]1O` (some centres not stated), for which the “activity change, negative = inhibition” value was -12.7% [at 34.4 µM] (inactive).

In the case of `CCCN(CCC)[C@@H]1CCc2ccc3[nH]c(C#N)cc3c2C1`, the “activity change, negative = inhibition” value was 11% (inactive).

Turning to `CN(N=O)c1cc(O)ccc1O`, the Potency is 2.25 µM (active).

`C[N+]1(C)CCOC(O)(c2ccc(-c3ccc(C4(O)C[N+](C)(C)CCO4)cc3)cc2)C1` (configuration not stated): the “activity change, negative = inhibition” value was 21.9% (inactive).

In another assay the target is Aldehyde dehydrogenase, mitochondrial (Homo sapiens) (UniProt P05091). The assay can be described thus: qHTS for Inhibitors of the Aldehyde Dehydrogenase Family (ALDH2) Primary screen (AID 2061308).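 Also: plate controls were vehicle for no effect and reference inhibitor for full effect; nearly all actives have a fitted effect of over 55% in size.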 Conditions: ALDH2 enzyme inhibition qHTS, 1536-well; series mostly up to 56 µM; activity change, negative = inhibition: at the top concentration.
Turning to `CO[C@@H]1[C@H](O)[C@@H](O[C@@H]2C[C@H]3CC[C@@H]4C(CC[C@]5(C)[C@@H](C6=CC(=O)OC6)CC[C@]45O)[C@@]3(C)[C@H](O)C2)O[C@H](C)[C@@H]1O` (some centres not stated), the “activity change, negative = inhibition” value was 2.14% [at 28 µM] (inactive).

With `CCCN(CCC)[C@@H]1CCc2ccc3[nH]c(C#N)cc3c2C1`, the “activity change, negative = inhibition” value was -22.9% (inactive).

`CC(O)(CS(=O)(=O)c1ccc(F)cc1)C(=O)Nc1ccc(C#N)c(C(F)(F)F)c1` (configuration not stated): the “activity change, negative = inhibition” value was 13.2% (inactive).

Consider `CN1CCC[C@@H]1Cc1c[nH]c2ccc(Nc3ncccc3[N+](=O)[O-])cc12`, for which the “activity change, negative = inhibition” value is 0.483% (inactive).

In a further assay the target is Retinaldehyde dehydrogenase 3 (Homo sapiens) (UniProt P47895). In words: qHTS for Inhibitors of the Aldehyde Dehydrogenase Family (ALDH1A3) Confirmatory screens (AID 2061311). Also: nearly all actives have a fitted effect of over 60% in size. Also: potency is read from the fitted curve at half-maximal effect. As to activity change, negative = inhibition: % is scaled to controls: 0 for no effect and ±100 for the full control effect. Conditions: ALDH inhibition qHTS; series mostly up to 46 µM; activity change, negative = inhibition: at the top concentration.
On to `CO[C@@H]1[C@H](O)[C@@H](O[C@@H]2C[C@H]3CC[C@@H]4C(CC[C@]5(C)[C@@H](C6=CC(=O)OC6)CC[C@]45O)[C@@]3(C)[C@H](O)C2)O[C@H](C)[C@@H]1O` (some centres not stated), for which the “activity change, negative = inhibition” value was -10.8% [at 25.8 µM] (inactive).

Turning to `CCCN(CCC)[C@@H]1CCc2ccc3[nH]c(C#N)cc3c2C1`, the “activity change, negative = inhibition” value was -17.3% (inactive).

`CN(N=O)c1cc(O)ccc1O`: the Potency was 0.634 µM (active).

Take `CCCN1CCc2cccc3c2[C@H]1Cc1ccc(O)c(O)c1-3`: the Potency was 22.5 µM (active).

The next assay shares this target. In words: qHTS for Inhibitors of the Aldehyde Dehydrogenase Family (ALDH1A3) Validation screen (AID 2061312). Also: nearly all actives have a fitted effect of over 45% in size. Also: potency is read from the fitted curve at half-maximal effect. As to activity change, negative = inhibition: % is scaled to controls: 0 for no effect and ±100 for the full control effect. Conditions: ALDH1A3 enzyme inhibition qHTS validation, fluorescence; series mostly up to 42.4 µM; activity change, negative = inhibition: at the top concentration.
Consider `CC(C)(C)c1o[nH]c(=O)c1CC(N)C(=O)O` (configuration not stated), for which the “activity change, negative = inhibition” value was -16.6% (inactive).

With `CCCCCN(C)CCC(O)(P(=O)(O)O)P(=O)(O)O`, the “activity change, negative = inhibition” value is -6.97% (inactive).

For the molecule `CCCN(CCC)[C@@H]1CCc2cccc(O)c2C1`, the “activity change, negative = inhibition” value was 6.16% (inactive).

With `NC(=O)c1cc(N2CC2)c([N+](=O)[O-])cc1[N+](=O)[O-]`, the “activity change, negative = inhibition” value was 0.858% (inactive).

Take `CN1C2CCC1CC(OC(=O)c1cc(Cl)cc(Cl)c1)C2` (configuration not stated): the “activity change, negative = inhibition” value was 10.9% (inactive).

With `Cc1nccc2c1[nH]c1ccccc12`, the “activity change, negative = inhibition” value was 8.98% (inactive).

For the molecule `COC[C@H]1OC(=O)c2coc3c2[C@@]1(C)C1=C(C3=O)C2CCC(=O)[C@@]2(C)C[C@H]1OC(C)=O` (some centres not stated), the Potency was 7.08 µM (active).

Turning to `NC(CP(=O)(O)O)C(=O)O` (configuration not stated), the “activity change, negative = inhibition” value is -13.9% (inactive).

As for `CC(C)(C)c1cc(C=C(C#N)C#N)cc(C(C)(C)C)c1O`, the “activity change, negative = inhibition” value is -3.9% (inactive).

Take `C[C@@H]1O[C@@H](O[C@H]2C[C@@H](O)[C@]3(CO)[C@@H]4C(CC[C@]3(O)C2)[C@@]2(O)CC[C@H]([C@@H]3COC(=O)C3)[C@@]2(C)C[C@H]4O)[C@H](O)[C@H](O)[C@H]1O` (some centres not stated): the “activity change, negative = inhibition” value was 3.73% (inactive).

On to `NCC(CP(=O)(O)O)c1ccc(Cl)cc1` (configuration not stated), for which the “activity change, negative = inhibition” value was 22% (inactive).

For `CC[C@@H](C(N)=O)N1CCCC1=O`, the “activity change, negative = inhibition” value is 3.44% (inactive).

As to `O=C(O)c1nn(Cc2ccc(Cl)cc2Cl)c2ccccc12`, the “activity change, negative = inhibition” value was -0.0519% (inactive).

For `CN(N=O)c1cc(O)ccc1O`, the Potency was 0.282 µM (active).

For `CC(=O)[C@H]1CC[C@H]2[C@@H]3CC[C@H]4C[C@H](O)CC[C@]4(C)[C@H]3C(=O)C[C@]12C`, the “activity change, negative = inhibition” value is 13.5% (inactive).

Turning to `CC(C)c1cccc(C(C)C)c1O`, the “activity change, negative = inhibition” value is 5.55% (inactive).

For `CC(=O)[C@H]1CCC2C3CC[C@H]4C[C@H](O)CC[C@]4(C)C3CC[C@@]21C` (some centres not stated), the “activity change, negative = inhibition” value was -13.1% (inactive).

Regarding `CC(C)(C)NCC(O)c1ccccc1Cl` (configuration not stated), the “activity change, negative = inhibition” value was 12.7% (inactive).

Take `CC(O)(CS(=O)(=O)c1ccc(F)cc1)C(=O)Nc1ccc(C#N)c(C(F)(F)F)c1` (configuration not stated): the Potency result was “inactive”.

Take `O=c1[nH]c2ccccc2n1CCCN1CCC(n2c(=O)[nH]c3cc(Cl)ccc32)CC1`: the “activity change, negative = inhibition” value is 11.8% (inactive).

For the molecule `COc1ccc2[nH]cc(CCN)c2c1`, the “activity change, negative = inhibition” value was -4.44% (inactive).

For the molecule `O=c1[nH]oc2c1CCNC2`, the “activity change, negative = inhibition” value was -5.39% (inactive).

For `C=CCN1CC[C@]23CCCCC2[C@H]1Cc1ccc(O)cc13` (some centres not stated), the “activity change, negative = inhibition” value was 1.18% (inactive).

Take `O=C(O)CC[N+](=O)[O-]`: the “activity change, negative = inhibition” value is -4.17% (inactive).

Take `CN1CCC[C@@H]1Cc1c[nH]c2ccc(Nc3ncccc3[N+](=O)[O-])cc12`: the Potency result is “inactive”.

For the molecule `CCCCc1ccc(C(=O)O)nc1`, the “activity change, negative = inhibition” value is -36.9% (inactive).

Regarding `CCCN(CCC)C1CCc2cccc(O)c2C1` (configuration not stated), the “activity change, negative = inhibition” value was 9.68% (inactive).

Take `CN[C@@H]1C[C@@H](c2ccc(Cl)c(Cl)c2)c2ccccc21`: the “activity change, negative = inhibition” value was -10.3% (inactive).

With `CC(C)NP(=O)(NC(C)C)OP(=O)(NC(C)C)NC(C)C`, the “activity change, negative = inhibition” value was 7.67% (inactive).

In the case of `CCCn1c(=O)c2[nH]c(C3CCCC3)nc2n(CCCOC(=O)c2ccc(S(=O)(=O)F)cc2)c1=O`, the “activity change, negative = inhibition” value is -10.9% (inactive).

Consider `COC(=O)[C@@H](N)CCCN=C(N)N[N+](=O)[O-]`, for which the “activity change, negative = inhibition” value is -27.8% (inactive).

In the case of `CC(N)[C@H](O)c1ccc(O)c(O)c1` (some centres not stated), the “activity change, negative = inhibition” value is -11.5% (inactive).
